Data: PubChem BioAssay (NCATS)
Results filed as inconclusive are left out. The source made the active and inactive calls. The call rests on the fitted dose curve; in most records, active means well fitted curve in the direction sought with a large enough effect; inconclusive means small, poorly fitted or top-dose-only effect, or another doubt; inactive means no such curve, though single readings can be large; an effect the other way counts as inactive or inconclusive.

Experiments:
[1] = biological target: Cellular tumor antigen p53 (Homo sapiens) (UniProt P04637); test: Primary qHTS for small molecule compounds that upregulate eGFP-tagged delta133p53alpha (in N-terminal) cells. (AID 2060322); settings: NCI-H358 eGFP-delta133p53alpha fluorescence, 24 h; activation: active compounds read high;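 further: series mostly up to about 56 µM; 0% = DMSO vehicle and 100% = reference activator; nearly all actives have a fitted effect of over 75% in size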
Procedure, shortened: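 NCI-H358 cells pre-induced 24 h with 10 ng/ml doxycycline to express N-terminal eGFP-delta133p53alpha, then dosed 24 h at 37C without doxycycline; fixed, Hoechst-stained, GFP intensity by laser scanning cytometry, normalized to DMSO (0%) and 57.5 uM 5-azacytidine (100%).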

[2] = biological target: Aldehyde dehydrogenase, mitochondrial (Homo sapiens) (UniProt P05091); test: qHTS for Inhibitors of the Aldehyde Dehydrogenase Family (ALDH2) Primary screen (AID 2061308);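 further: plate controls were vehicle for no effect and reference inhibitor for full effect; nearly all actives have a fitted effect of over 55% in size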
[3] = biological target: Retinaldehyde dehydrogenase 3 (Homo sapiens) (UniProt P47895); test: qHTS for Inhibitors of the Aldehyde Dehydrogenase Family (ALDH1A3) Primary screen (AID 2061315);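 further: plate controls were DMSO vehicle for no effect and reference inhibitor for full effect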

Chain of Cellular tumor antigen p53 (Homo sapiens) (P04637 whole entry, looked up): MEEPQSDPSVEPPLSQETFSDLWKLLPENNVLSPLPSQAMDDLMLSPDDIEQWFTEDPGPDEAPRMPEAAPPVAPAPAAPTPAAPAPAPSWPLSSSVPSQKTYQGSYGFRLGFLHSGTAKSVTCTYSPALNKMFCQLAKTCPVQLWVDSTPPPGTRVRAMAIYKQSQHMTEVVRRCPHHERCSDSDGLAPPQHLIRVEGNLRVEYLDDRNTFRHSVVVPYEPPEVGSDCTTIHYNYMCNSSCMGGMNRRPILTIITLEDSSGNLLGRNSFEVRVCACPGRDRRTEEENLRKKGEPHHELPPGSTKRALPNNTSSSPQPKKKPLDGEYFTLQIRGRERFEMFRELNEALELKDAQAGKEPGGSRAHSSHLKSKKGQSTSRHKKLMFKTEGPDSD

C=C[C@H]1[C@H](O[C@@H]2O[C@H](CO)[C@@H](O)[C@H](O)[C@H]2O)OC=C2C(=O)N3Cc4c([nH]c5ccccc5c4=O)[C@@H]3C[C@H]21
inactive: activation [1] 0.893% | Potency [2] | Potency [3]

O=C(O)CCc1cccc(O[C@@H]2O[C@H](CO)[C@@H](O)[C@H](O)[C@H]2O)c1O
inactive: activation [1] -6.87% | Potency [2] | Potency [3]

CCCCCCCCC(=O)N[C@H](CN1CCCC1)[C@H](O)c1ccc2c(c1)OCCO2
inactive: activation [1] -1% | Potency [2] | Potency [3]

O=C(CCc1ccccc1)N1CCC(O)(Cn2cnc3cc(Cl)ccc3c2=O)CC1
inactive: activation [1] -13.7% | Potency [2] | Potency [3]

COC(=O)[C@H](Cc1ccc([N+](=O)[O-])cc1)NC(=O)c1cccc2ccccc12
inactive: activation [1] 11.5% | Potency [2] | Potency [3]

CC(C)(C)NCCCNC(=O)c1cccc(Br)c1
inactive: activation [1] -8.59% | Potency [2] | Potency [3]

CC1CC(=O)C2C(O)(C1)CC(O)C13OC1c1c(O)cccc1C(=O)C23O (centres undefined)
inactive: activation [1] -1.53% | Potency [2] | Potency [3]

COc1cc2c(c(OC)c1O)C(c1ccc(O)cc1)C1C(=O)OC3C(COC(=O)C1=C2)OC(CO)(OC1OC(COC(=O)/C=C/c2ccc(OC4OC(C)C(O)C(O)C4O)cc2)C(O)C(O)C1O)C3O (centres undefined)
inactive: activation [1] 23.2% | Potency [2] | Potency [3]

CC[N+]1(CC)CCC(=C(c2ccccc2)c2ccccc2)C1C (centres undefined)
inactive: activation [1] -5.67% | Potency [2] | Potency [3]

CC1=CC(=O)CC(C)(C)[C@H]1/C=C/C(CO)O[C@@H]1O[C@H](CO)[C@@H](O)[C@H](O)[C@H]1O (some centres undefined)
inactive: activation [1] 9.16% | Potency [2] | Potency [3]

CC1(C)CCCC2(C)C1CC(=O)C13CC(CCC12)C(O)(CO)C3 (centres undefined)
inactive: activation [1] -7.63% | Potency [2] | Potency [3]

COc1cc(C)c(C(=O)O[C@@H]2[C@H](O)[C@@H](CO)O[C@H]2n2ccc(=O)[nH]c2=O)c(OC)c1
inactive: activation [1] -5.34% | Potency [2] | Potency [3]

CC(=O)N[C@H]1[C@H](O[C@H]2CC[C@]3(C)C4CC=C5[C@@H]6CC(C)(C)CC[C@]6(C(=O)O)[C@H](O)C[C@@]5(C)[C@]4(C)CC[C@H]3C2(C)C)O[C@H](CO)[C@@H](O)[C@@H]1O (some centres undefined)
inactive: activation [1] 9.82% | Potency [2] | Potency [3]

CCC1C(=O)OC23C=C[C@@H]4C(C(=O)O)=CO[C@H](O[C@@H]12)[C@@H]43 (some centres undefined)
inactive: activation [1] 7.63% | Potency [2] | Potency [3]

C[C@@H]1O[C@@H](OC(=O)Cc2ccccc2)[C@H](O)[C@H](O)[C@H]1O
inactive: activation [1] 17% | Potency [2] | Potency [3]

C/C(=C\CCC(C)CCO)C(=O)OC1(C)CCC2C(C(=O)O)=COC(OC3OC(CO)C(O)C(O)C3O)C21 (centres undefined)
inactive: activation [1] 4.58% | Potency [2] | Potency [3]

C=C(C)[C@@H](C)[C@H]1O[C@]23C[C@]4(CO2)C(CCC2[C@@]5(C)CC[C@H](O[C@@H]6OC[C@H](O)[C@H](O[C@@H]7O[C@H](CO)[C@@H](O)[C@H](O)[C@H]7O)[C@H]6O[C@@H]6O[C@@H](CO)[C@H](O)[C@H]6O)C(C)(C)C5CC[C@]24C)C3[C@@](C)(O)[C@@H]1OC(C)=O (some centres undefined)
inactive: activation [1] -7.63% | Potency [2] | Potency [3]

C=CC1(C)C=C2C(=O)CC3C(C)(C)CCCC3(C(=O)O)C2(O)CC1 (centres undefined)
inactive: activation [1] -15.3% | Potency [2] | Potency [3]

CC[C@]1(O)CC2CN(CCc3c([nH]c4ccccc34)[C@@](C(=O)OC)(c3cc4c(cc3OC)N(C=O)[C@H]3[C@@](O)(C(=O)OC)[C@H](OC(C)=O)[C@]5(CC)C=CCN6CC[C@]43[C@@H]65)C2)C1 (some centres undefined)
inactive: activation [1] -0.333% | Potency [2] | Potency [3]

CS(=O)(=O)N(CC(=O)NCC1CC1)c1cc(C(F)(F)F)ccc1Cl
inactive: activation [1] -13% | Potency [2] | Potency [3]

COc1cc(O)c([C@@H](CC(=O)N2CC(C)CC(C)C2)c2ccc3c(c2)OCO3)c(OC)c1 (some centres undefined)
inactive: activation [1] 28.3% | Potency [2] | Potency [3]

C=C1C2CCC3C(CCC4[C@@]3(C)CCC[C@@]4(C)C(=O)O)(C2)[C@@H]1OC(=O)/C(C)=C\C (some centres undefined)
inactive: activation [1] -8.93% | Potency [2] | Potency [3]

CO[C@H]1C[C@@H]2CC[C@@H](C)[C@@](O)(O2)C(=O)C(=O)N2CCCC[C@H]2C(=O)O[C@H]([C@H](C)C[C@@H]2CC[C@H](n3cnnn3)[C@H](OC)C2)CC(=O)[C@H](C)/C=C(\C)[C@@H](O)[C@@H](OC)C(=O)[C@H](C)C[C@H](C)/C=C/C=C/C=C/1C
inactive: activation [1] 1% | Potency [2] | Potency [3]
